From PubChem BioAssay (Tox21)
Several values for one entry are separate records, joined by “and”; a condition that tells them apart may be missing. Equal values may be shown once. Records with an inconclusive call do not appear. Entries that show only a call come without a potency. Where a structure was tested more than once in an assay, its records may differ in their call. Activity calls are given as the source filed them. Unless noted, the call rests on the fitted dose curve.

How the values were obtained:
[1] = Nuclear factor erythroid 2-related factor 2/antioxidant responsive element (Nrf2/ARE) small molecule agonists: qHTS cell viability counter screen in human keratinocytes (AID 1919968; active means well fitted curve in the direction sought with a large enough effect in the repeat runs; an effect the other way counts as inactive or inconclusive; further: nearly all actives have a fitted effect of over 55% in size; further: potency means the concentration at half of the fitted maximal effect)
Outline: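 KeratinoSens cells (HaCaT keratinocytes stably carrying an ARE-luciferase reporter) were seeded at 1,500 cells/well and rested 5 h at 37 C/5% CO2. They were then exposed to compounds in DMSO for 23 h. Viability was read by CellTiter-Fluor fluorescence after 1 h.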

[2] = molecular target: KiSS-1 receptor (Homo sapiens) (UniProt Q969F8); experiment: Human kisspeptin (KISS1R) small molecule agonists, calcium flux assay in KISS1R-HEK293 cells (AID 1920064; active means well fitted curve in the direction sought with a large enough effect in the repeat runs; an effect the other way counts as inactive or inconclusive)
KiSS-1 receptor (Homo sapiens), sequence (Q969F8 whole entry, looked up): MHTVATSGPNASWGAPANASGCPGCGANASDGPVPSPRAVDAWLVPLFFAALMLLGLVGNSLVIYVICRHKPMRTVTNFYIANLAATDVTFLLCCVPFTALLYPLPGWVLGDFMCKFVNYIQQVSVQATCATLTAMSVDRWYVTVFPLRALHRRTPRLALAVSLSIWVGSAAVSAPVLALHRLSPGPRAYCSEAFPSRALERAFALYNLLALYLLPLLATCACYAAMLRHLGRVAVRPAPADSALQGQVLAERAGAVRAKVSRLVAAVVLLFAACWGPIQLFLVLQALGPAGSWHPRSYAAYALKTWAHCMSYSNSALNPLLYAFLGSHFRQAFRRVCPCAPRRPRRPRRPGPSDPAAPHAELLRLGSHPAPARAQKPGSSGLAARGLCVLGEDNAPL
Outline: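 HEK293 cells stably expressing human KISS1R were plated 18 h at 37 °C, loaded with calcium dye for 1 h at 37 °C, then given compound by pin tool. Fluorescence (Ex/Em 480/540) was read kinetically for 3 min.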

[3] = G protein-coupled receptor (GPCR) small molecule agonists, calcium flux assay: HEK293 wild type cell line counter screen (AID 1920065)
Outline: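 Cells were plated and cultured 18 h at 37 C/5% CO2, then loaded with calcium dye for 1 h at 37 C. Compounds in DMSO were pin-transferred in agonist mode, and fluorescence (Ex/Em 480/540) was read kinetically for 3 min at 1 s intervals.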

[4] = p53 small molecule agonists, cell-based qHTS assay with rat liver microsomes (AID 1963578)
Outline: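 Quantitative HTS of the Tox21 10K library: p53RE-bla cells, rat liver microsomes plus NADPH at 0.5 mg/mL final each, 16 h at 37 C, beta-lactamase fluorescence detection.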

[5] = p53 small molecule agonists, cell-based qHTS assay with human liver microsomes: qHTS cell viability counter screen (AID 1963579); further: nearly all actives have a fitted effect of over 45% in size
Outline: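 Viability of p53RE-bla cells is measured as CellTiter-Glo luminescence following a 16 h, 37 C incubation with compound, liver microsomes from human donors and NADPH.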

[6] = p53 small molecule agonists, cell-based qHTS assay with rat liver microsomes: qHTS cell viability counter screen (AID 1963580); further: nearly all actives have a fitted effect of over 45% in size
Outline: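 Intracellular ATP, by CellTiter-Glo luminescence, defines viability. HCT-116 p53RE-bla cells, 4,000 per well, were compound-treated in the presence of rat liver microsomes and NADPH for 16 h at 37 C.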

[7] = p53 small molecule agonists, cell-based qHTS assay: qHTS cell viability counter screen (AID 1963581); further: nearly all actives have a fitted effect of over 45% in size
Outline: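 p53RE-bla HCT-116 cells were exposed to compounds for 16 h at 37 C; after the beta-lactamase FRET read in the same wells, CellTiter-Glo was added and luminescence (intracellular ATP) read after 30 min at room temperature.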

[8] = molecular target: 5-hydroxytryptamine receptor 2A (Homo sapiens) (UniProt P28223); experiment: 5-hydroxytryptamine receptor 2A (HTR2A) small molecule antagonists, cell-based qHTS assay (AID 1963586); further: nearly all actives have a fitted effect of over 45% in size; further: potency means the concentration at half of the fitted maximal effect
5-hydroxytryptamine receptor 2A (Homo sapiens), sequence (P28223 whole entry, looked up): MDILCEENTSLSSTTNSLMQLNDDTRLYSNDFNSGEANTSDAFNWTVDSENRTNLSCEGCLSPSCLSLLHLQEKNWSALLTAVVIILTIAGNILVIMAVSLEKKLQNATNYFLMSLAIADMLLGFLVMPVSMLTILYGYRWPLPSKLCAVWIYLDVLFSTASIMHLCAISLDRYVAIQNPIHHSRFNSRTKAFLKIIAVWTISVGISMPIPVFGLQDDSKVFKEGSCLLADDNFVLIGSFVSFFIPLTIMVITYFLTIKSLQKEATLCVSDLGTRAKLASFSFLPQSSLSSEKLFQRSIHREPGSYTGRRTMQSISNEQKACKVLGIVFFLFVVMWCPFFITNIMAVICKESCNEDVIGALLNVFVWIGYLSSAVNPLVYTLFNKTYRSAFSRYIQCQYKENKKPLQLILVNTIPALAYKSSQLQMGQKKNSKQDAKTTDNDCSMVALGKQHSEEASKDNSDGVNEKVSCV
Outline: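 Antagonist-mode intracellular calcium assay: DOI (4 nM) added after 5 min compound pre-incubation at room temperature to dye-loaded HTR2A-CHO cells. Fluorescence followed for 3 min, sampled every second.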

[9] = molecular target: 5-hydroxytryptamine receptor 2A (Homo sapiens) (UniProt P28223); experiment: 5-hydroxytryptamine receptor 2A (HTR2A) small molecule agonists, cell-based qHTS assay (AID 1963587); further: nearly all actives have a fitted effect of over 30% in size
Outline: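 Kinetic calcium-flux fluorescence (2 min, 1 sec intervals) after compound addition in agonist mode. HTR2A-CHO cells were cultured 18 h, then dye-loaded 1 h at 37 C.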

[10] = molecular target: Muscarinic acetylcholine receptor M1 (Homo sapiens) (UniProt P11229); experiment: Cholinergic receptor muscarinic 1 (CHRM1) small molecule antagonists, cell-based qHTS assay (AID 1963588); further: nearly all actives have a fitted effect of over 40% in size
Muscarinic acetylcholine receptor M1 (Homo sapiens), sequence (P11229 whole entry, looked up): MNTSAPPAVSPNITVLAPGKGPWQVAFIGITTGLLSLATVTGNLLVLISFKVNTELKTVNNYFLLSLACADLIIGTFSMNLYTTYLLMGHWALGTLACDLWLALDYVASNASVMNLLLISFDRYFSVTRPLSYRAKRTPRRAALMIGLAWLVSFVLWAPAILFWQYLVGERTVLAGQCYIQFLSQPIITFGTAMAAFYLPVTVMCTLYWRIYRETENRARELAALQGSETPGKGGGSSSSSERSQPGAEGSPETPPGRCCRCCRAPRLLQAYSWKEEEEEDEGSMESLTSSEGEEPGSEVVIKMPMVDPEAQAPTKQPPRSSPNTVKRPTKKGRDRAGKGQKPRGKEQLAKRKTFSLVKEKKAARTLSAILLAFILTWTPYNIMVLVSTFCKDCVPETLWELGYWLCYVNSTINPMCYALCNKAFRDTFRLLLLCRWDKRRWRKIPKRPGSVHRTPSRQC
Outline: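 CHRM1-CHO calcium-flux assay, antagonist mode. Cells were seeded 18 h, dye-loaded 1 h at 37 C and given compound for 5 min at RT, then acetylcholine was added at 50nM. FDSS fluorescence was read 3 min; 15 concentrations, three runs.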

[11] = molecular target: Muscarinic acetylcholine receptor M1 (Homo sapiens) (UniProt P11229); experiment: Cholinergic receptor muscarinic 1 (CHRM1) small molecule agonists, cell-based qHTS assay (AID 1963589); further: nearly all actives have a fitted effect of over 35% in size
Outline: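 CHO cells stably expressing human CHRM1, seeded 18 h at 37 C/5% CO2, dye-loaded 1 h at 37 C, then given compound in agonist mode; intracellular calcium fluorescence read kinetically at 1 s intervals. Fifteen concentrations, three independent runs.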

[12] = cAMP Responsive Elements (CRE) small molecule agonists, cell-based qHTS assay (AID 1963590)
Outline: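 CRE-bla HEK 293T cells in DMEM with 10% dialyzed FBS, NEAA, pyruvate and 25 mM HEPES were plated 18 h at 37 C/5% CO2, then exposed to compounds in DMSO for 3 h before LiveBLAzer B/G FRET substrate addition.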

[13] = cAMP Responsive Elements (CRE) small molecule antagonists, cell-based qHTS assay (AID 1963591; active means well fitted inhibition curve with a large enough effect in the signal ratio in the repeat runs, not every such curve was filed as active; the % refers to the signal ratio)
Outline: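 CRE-bla HEK293T cells were plated 18 h at 37 °C/5% CO2, pinned with compound in DMSO, then stimulated with NKH477 at 0.25 uM final for 3 h. LiveBLAzer B/G FRET substrate was added and plates incubated 2 h at room temperature.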

[14] = molecular target: Beta-2 adrenergic receptor (Homo sapiens) (UniProt P07550); experiment: Adrenergic beta2 receptor (ADRB2) small molecule antagonists, cell-based qHTS assay (AID 1963592); further: series mostly up to about 92 µM; nearly all actives have a fitted effect of over 50% in size
Beta-2 adrenergic receptor (Homo sapiens), sequence (P07550 whole entry, looked up): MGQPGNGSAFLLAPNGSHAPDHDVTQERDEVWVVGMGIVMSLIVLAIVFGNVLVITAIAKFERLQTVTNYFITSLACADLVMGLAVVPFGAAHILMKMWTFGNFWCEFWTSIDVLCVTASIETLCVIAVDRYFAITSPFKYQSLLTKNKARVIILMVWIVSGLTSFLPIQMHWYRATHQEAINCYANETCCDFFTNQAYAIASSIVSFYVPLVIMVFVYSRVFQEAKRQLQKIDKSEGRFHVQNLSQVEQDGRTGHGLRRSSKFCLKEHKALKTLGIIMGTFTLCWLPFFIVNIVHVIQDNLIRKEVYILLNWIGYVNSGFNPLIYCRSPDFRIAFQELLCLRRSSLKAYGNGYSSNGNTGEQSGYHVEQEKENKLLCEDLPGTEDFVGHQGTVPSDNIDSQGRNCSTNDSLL
Outline: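 Cells (CHO, stable ADRB2 overexpression) incubated 18-20hr at 37C; compounds added from DMSO; agonist mix (1nM isoproterenol, 100uM IBMX, 25uM Ro-20-1724) added; 0.5hr RT; d2-cAMP and anti-cAMP-cryptate added; 1hr RT; 665/615 nm read.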

[15] = molecular target: D(2) dopamine receptor (Homo sapiens) (UniProt P14416); experiment: Dopamine D2 receptor (DRD2) small molecule agonists, cell-based qHTS assay (AID 1963594); further: nearly all actives have a fitted effect of over 35% in size; further: potency means the concentration at half of the fitted maximal effect
D(2) dopamine receptor (Homo sapiens), sequence (P14416 whole entry, looked up): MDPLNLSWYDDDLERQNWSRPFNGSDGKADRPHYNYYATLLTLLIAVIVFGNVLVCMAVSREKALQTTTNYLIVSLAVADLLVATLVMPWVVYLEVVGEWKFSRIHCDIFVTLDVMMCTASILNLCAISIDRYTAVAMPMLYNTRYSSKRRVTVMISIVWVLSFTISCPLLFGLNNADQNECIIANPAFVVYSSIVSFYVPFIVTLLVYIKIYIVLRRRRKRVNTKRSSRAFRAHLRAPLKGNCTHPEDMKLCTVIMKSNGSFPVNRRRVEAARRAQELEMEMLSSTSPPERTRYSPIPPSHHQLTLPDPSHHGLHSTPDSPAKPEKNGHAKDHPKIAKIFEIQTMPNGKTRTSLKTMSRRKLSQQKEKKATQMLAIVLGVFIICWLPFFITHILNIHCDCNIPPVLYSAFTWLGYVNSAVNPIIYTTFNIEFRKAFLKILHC
Outline: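 cAMP accumulation in DRD2-HEK293 cells measured by HTRF after 1 h detection; compounds added 10 min before NKH477 (200nM […]) forskolin-analogue stimulation, 30 min at room temperature, with Ro20-1724 present at 0.1 mM final.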

[16] = molecular target: D(2) dopamine receptor (Homo sapiens) (UniProt P14416); experiment: Dopamine D2 receptor (DRD2) small molecule antagonists, cell-based qHTS assay (AID 1963595; active means well fitted inhibition curve with a large enough effect in the signal ratio in the repeat runs, with a control signal flat; the % refers to the signal ratio)
Outline: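 HTRF cAMP read-out at 665 and 620 nm emission (340 nm excitation). Antagonist mode: compounds were tested against 12 nM quinpirole in DRD2-HEK293 cells, with 200 nM NKH477 raising cAMP and 0.1 mM Ro20-1724 blocking its breakdown.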

[17] = molecular target: Gonadotropin-releasing hormone receptor (Homo sapiens) (UniProt P30968); experiment: Human gonadotropin-releasing hormone receptor (GnRHR) small molecule agonists, calcium flux assay in GnRHR-HEK293 cells (AID 1920063); further: nearly all actives have a fitted effect of over 35% in size
Gonadotropin-releasing hormone receptor (Homo sapiens), sequence (P30968 whole entry, looked up): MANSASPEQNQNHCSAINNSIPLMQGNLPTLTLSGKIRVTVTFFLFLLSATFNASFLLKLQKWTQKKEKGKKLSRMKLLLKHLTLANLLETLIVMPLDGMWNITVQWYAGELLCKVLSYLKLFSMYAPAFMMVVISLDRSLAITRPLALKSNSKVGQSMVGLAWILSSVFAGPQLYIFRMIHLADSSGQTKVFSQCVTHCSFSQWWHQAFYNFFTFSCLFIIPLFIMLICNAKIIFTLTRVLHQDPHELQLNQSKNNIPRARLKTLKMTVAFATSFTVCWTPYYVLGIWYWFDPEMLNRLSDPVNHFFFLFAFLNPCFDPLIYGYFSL
Outline: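 HEK293 cells stably expressing human GnRHR were plated 18 h at 37 °C, loaded with calcium dye 1 h at 37 °C, then given compound in agonist mode; fluorescence (Ex/Em 480/540) read kinetically for 3 min at 1 s intervals.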

[18] = p53 small molecule agonists, cell-based qHTS assay with human liver microsomes (AID 1963577);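 further: p53 response element beta-lactamase reporter cells with liver microsomes plus NADPH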
Outline: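 HLM-supplemented p53RE-bla reporter assay: 16 h compound exposure at 37 C, microsomes and NADPH each 0.5 mg/mL final, read by fluorescence intensity.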

[19] = p53 small molecule agonists, cell-based qHTS assay (AID 1963582; active means well fitted activation curve with a large enough effect in the signal ratio in the repeat runs, not every such curve was filed as active; the % refers to the signal ratio)
Outline: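 p53RE-bla beta-lactamase reporter cells rested 5 h at 37 C/5% CO2, then received compounds in DMSO by pin transfer and were incubated 16 h at 37 C. LiveBLAzer B/G FRET substrate was loaded for 2 h at room temperature before fluorescence reading.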

[20] = molecular target: Beta-2 adrenergic receptor (Homo sapiens) (UniProt P07550); experiment: Adrenergic beta2 receptor (ADRB2) small molecule agonists, cell-based qHTS assay (AID 1963593);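 further: CHO cells stably overexpressing human ADRB2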
Outline: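 CHO cells stably over-expressing ADRB2 were plated overnight at 37C, then dosed with compounds plus a stimulation mix containing 100uM IBMX and 25uM Ro-20-1724 for 0.5hr at room temperature. cAMP was measured by HTRF competition, 1hr.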

SMILES: O=C(O)c1ccc(OCCN2CCCCC2)cc1
- Potency [1]: inactive
- Potency [2]: inactive
- Potency [3]: inactive
- Potency [4]: inactive
- Potency [5]: inactive
- Potency [6]: inactive
- Potency [7]: inactive
- Potency [8]: inactive
- Potency [9]: inactive
- Potency [10]: inactive
- Potency [11]: inactive
- Potency [12]: inactive
- Potency [13]: inactive
- Potency [14]: inactive
- Potency [15]: inactive
- Potency [16]: inactive

SMILES: CCCN[C@H]1CCc2nc(N)sc2C1
- Potency [1]: inactive
- Potency [17]: inactive
- Potency [2]: inactive
- Potency [18]: inactive
- Potency [4]: inactive
- Potency [5]: inactive
- Potency [6]: inactive
- Potency [7]: inactive
- Potency [19]: inactive
- Potency [8]: inactive
- Potency [10]: inactive
- Potency [11]: inactive
- Potency [12]: inactive
- Potency [13]: inactive
- Potency [14]: inactive
- Potency [20]: inactive
- Potency [16]: inactive

SMILES: COc1ccc(-c2coc3cc(O)cc(O)c3c2=O)cc1
- Potency [17]: inactive
- Potency [2]: inactive
- Potency [3]: inactive
- Potency [18]: inactive
- Potency [4]: inactive
- Potency [5]: inactive
- Potency [6]: inactive
- Potency [7]: inactive
- Potency [19]: inactive
- Potency [8]: inactive and 33.4 µM (active)
- Potency [9]: inactive
- Potency [10]: inactive
- Potency [11]: inactive

SMILES: O=C(NCC1CCCCN1)c1cc(OCC(F)(F)F)ccc1OCC(F)(F)F (stereo not given)
- Potency [1]: inactive
- Potency [17]: inactive
- Potency [3]: inactive
- Potency [7]: inactive
- Potency [19]: inactive
- Potency [8]: inactive
- Potency [9]: inactive
- Potency [10]: inactive
- Potency [11]: inactive
- Potency [12]: inactive
- Potency [13]: inactive
- Potency [14]: inactive
- Potency [15]: inactive
- Potency [16]: inactive

SMILES: CC(C)(c1cc(Br)c(OCC(Br)CBr)c(Br)c1)c1cc(Br)c(OCC(Br)CBr)c(Br)c1 (stereo not given)
- Potency [1]: inactive
- Potency [17]: inactive
- Potency [3]: inactive
- Potency [18]: inactive
- Potency [4]: inactive
- Potency [5]: inactive
- Potency [6]: inactive
- Potency [7]: inactive
- Potency [19]: inactive
- Potency [8]: inactive
- Potency [10]: inactive
- Potency [11]: inactive
- Potency [12]: inactive
- Potency [13]: inactive
- Potency [14]: inactive
- Potency [20]: inactive
- Potency [15]: inactive
- Potency [16]: inactive

SMILES: CN/C(=C\[N+](=O)[O-])NCCSCc1ccc(CN(C)C)o1
- Potency [1]: inactive
- Potency [17]: inactive
- Potency [2]: inactive
- Potency [3]: inactive
- Potency [19]: inactive
- Potency [12]: inactive
- Potency [13]: inactive
- Potency [14]: inactive
- Potency [20]: inactive
- Potency [15]: inactive and 17.4 µM (active)
- Potency [16]: inactive

SMILES: Nc1ccc(O)cc1
- Potency [1]: 71.2 µM (active) and inactive
- Potency [2]: inactive
- Potency [3]: inactive
- Potency [5]: inactive
- Potency [6]: inactive
- Potency [7]: inactive
- Potency [9]: inactive
- Potency [11]: inactive
- Potency [13]: inactive
- Potency [14]: inactive
- Potency [20]: inactive
- Potency [15]: inactive
- Potency [16]: inactive

SMILES: O=c1[nH]c2ccc(Cl)cc2o1
- Potency [1]: inactive
- Potency [17]: inactive
- Potency [2]: inactive
- Potency [18]: inactive
- Potency [4]: inactive
- Potency [5]: inactive
- Potency [6]: inactive
- Potency [7]: inactive
- Potency [19]: inactive
- Potency [8]: inactive
- Potency [9]: inactive
- Potency [11]: inactive
- Potency [12]: inactive
- Potency [14]: inactive
- Potency [15]: inactive
- Potency [16]: inactive

SMILES: Cc1cc(O)cc(C)c1Cl
- Potency [1]: inactive
- Potency [17]: inactive
- Potency [3]: inactive
- Potency [5]: inactive
- Potency [6]: inactive
- Potency [7]: inactive
- Potency [12]: inactive
- Potency [13]: inactive
- Potency [14]: inactive
- Potency [15]: inactive
- Potency [16]: inactive

SMILES: O=C(O)CN(CCN(CC(=O)O)CC(=O)O)CCN(CC(=O)O)CC(=O)O
- activity change, negative = cytotoxicity [1]: -0.92% [at 19 µM] (inactive)
- activity change [17]: -0.364% [at 11.8 µM, stronger effect = higher value] (inactive)
- activation [2]: -1.13% [at 15.8 µM] (inactive)
- activation [4]: -0.423% [at 13.6 µM] (inactive)
- activity change, negative = cytotoxicity [5]: -3.04% [at 13.5 µM] (inactive)
- activity change, negative = cytotoxicity [7]: -11.9% [at 13.5 µM] (inactive)
- activation [19]: 12.4% [at 13.5 µM] (inactive)
- activity, negative = inhibition [8]: 10.6% [at 12.7 µM] (inactive)
- activation [9]: 7.55% [at 15.9 µM] (inactive)
- activity, negative = inhibition [10]: 9.64% [at 12.6 µM] (inactive)
- activation [11]: -0.409% [at 15.8 µM] (inactive)
- activation [12]: 1.22% [at 19 µM] (inactive)
- activity change, negative = inhibition [13]: 3.68% [at 18.9 µM] (inactive)
- activity change, negative = inhibition [14]: 2.09% [at 19 µM] (inactive)
- activation [15]: -12% [at 19 µM] (inactive)
- activity change, negative = inhibition [16]: 6.7% [at 18.9 µM] (inactive)
